{
  "source": "PubChem BioAssay AID454",
  "about": "(Sanford-Burnham Center for Chemical Genomics, 2006)",
  "note": "About 25 (0.2%) of roughly 10,000 compounds were called active.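 How the source made its calls: active means compound among top-ranked inhibitors of TNF-induced VCAM-1 adhesion protein staining, with the hit upheld by image or statistical review; inactive means the rest, including hits rejected on review.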 This excerpt belongs to a sample that is enriched for actives.",
  "data": [
    {"test": "inhibitors of TNFa-induced VCAM-1 surface display, cell-based, plate reader, pooled HUVEC, TNFa stimulus (AID 454)", "conditions": "HUVEC TNFa-induced VCAM-1 surface immunofluorescence; active compounds read high,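 compound tested at 5 µM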", "values": [
      {"smiles": "CCc1ccccc1NC(=O)CN(c1cccc(OC)c1)S(C)(=O)=O", "inhibition": "inactive"},
      {"smiles": "COc1cc(C2N=C(c3ccccc3)NO2)cc(Br)c1O", "note": "(stereo not given)", "inhibition": "inactive"},
      {"smiles": "Cc1cc(NC(=O)c2cc(-c3ccco3)on2)n(-c2ccccc2)n1", "inhibition": "inactive"},
      {"smiles": "CCc1nnc2c3cnn(-c4ccccc4)c3ncn12", "inhibition": "inactive"},
      {"smiles": "CCOc1ccccc1N1CCN(c2nc3ccccc3nc2C(C#N)C(=O)OC)CC1", "note": "(stereo not given)", "inhibition": "inactive"},
      {"smiles": "O=C(NCCC1=CCCCC1)c1cc2c(s1)CS(=O)(=O)C2", "inhibition": "inactive"},
      {"smiles": "Cc1cc(C)n(-c2nc3ccccc3c(=O)n2OCCOc2ccccc2)n1", "inhibition": "inactive"},
      {"smiles": "CC(Oc1ccc(Cl)cc1Cl)c1nc(-c2ccc(NC(=O)c3cccnc3)cc2)no1", "note": "(stereo not given)", "inhibition": "72% (active)"},
      {"smiles": "CCOC(=O)c1cccc(NC2c3ccccc3C(=O)N2Cc2ccco2)c1", "note": "(stereo not given)", "inhibition": "inactive"},
      {"smiles": "COc1cc(CC(=O)Nc2ncc(C)s2)cc(OC)c1OC", "inhibition": "inactive"},
      {"smiles": "Cc1ccc(-c2cc(C(F)F)nc(N3CCC(C)CC3)n2)cc1", "inhibition": "inactive"},
      {"smiles": "Cc1ccc(S(=O)(=O)N2CCCC2C(=O)n2nc(C)cc2C)cc1", "note": "(stereo not given)", "inhibition": "inactive"},
      {"smiles": "CC1(C)Cc2c(sc3c2c(=N)n(Cc2ccco2)c(=O)n3Cc2ccccc2)CO1", "inhibition": "inactive"},
      {"smiles": "CC(=O)Nc1nc(C)c(-c2csc(Nc3ccc(O)cc3)n2)s1", "inhibition": "inactive"},
      {"smiles": "COc1ccc(C2=Nn3c(nnc3-c3ccccc3)SC2)cc1OC", "inhibition": "inactive"},
      {"smiles": "Cc1ccccc1Nc1nc(N)nc(CSCc2c(C)noc2C)n1", "inhibition": "inactive"},
      {"smiles": "O=C1c2ccccc2C(Nc2ccc(-c3nc4ccccc4[nH]3)cc2)N1Cc1ccco1", "note": "(stereo not given)", "inhibition": "inactive"},
      {"smiles": "O=C(CN(c1ccc(F)cc1)S(=O)(=O)c1ccc2c(c1)OCCO2)Nc1ccc2c(c1)OCO2", "inhibition": "inactive"},
      {"smiles": "O=S(=O)(Cc1ccc(Cl)cc1)Nc1ccc2c(c1)OCO2", "inhibition": "inactive"},
      {"smiles": "CCCC1Cc2c(sc3ncnc(N)c23)CO1", "note": "(stereo not given)", "inhibition": "inactive"},
      {"smiles": "COc1ccc(-c2nc3c(c(=O)n(C)c(=O)n3C)n2CC2CC(c3ccccc3)=NO2)cc1OC", "note": "(stereo not given)", "inhibition": "73.1% (active)"},
      {"smiles": "COc1ccc(CN2C(=O)[C@@H]3C(c4ccc(F)cc4)=NO[C@@H]3C2=O)cc1", "inhibition": "inactive"},
      {"smiles": "COc1ccccc1NC(=O)CSc1nnc(-c2ccncc2)n1CC1CCCO1", "note": "(stereo not given)", "inhibition": "inactive"},
      {"smiles": "Nc1ncnc2nc(SCCN3CCCCC3)[nH]c12", "inhibition": "inactive"},
      {"smiles": "Cc1cc(C)nc(NS(=O)(=O)c2ccc(NC(=O)Cn3c(=O)oc4ccccc43)cc2)n1", "inhibition": "inactive"},
      {"smiles": "CCOC(=O)CSc1nc2cccnc2n1-c1ccc(F)cc1", "inhibition": "inactive"},
      {"smiles": "CCCCc1oc2ccccc2c1C(=O)c1cc(I)c(OCCN(CC)CC)c(I)c1", "inhibition": "85.9% (active)"},
      {"smiles": "Cc1cc(O)c(C2(C(F)(F)F)NCCNC2=O)cc1C", "note": "(stereo not given)", "inhibition": "inactive"},
      {"smiles": "CCOC(=O)c1cc2c(=O)n3ccccc3nc2n(CC(C)C)c1=NC(=O)c1ccco1", "inhibition": "inactive"},
      {"smiles": "CCOC(=O)c1ccc(N=c2sc(C(=O)OC)cc(=O)n2Cc2ccco2)cc1", "inhibition": "95.5% (active)"},
      {"smiles": "CN(c1ccc(OCc2nnc(-c3ccccc3)o2)cc1)S(=O)(=O)c1ccccc1", "inhibition": "inactive"},
      {"smiles": "COc1cc(OC)c2c(c1)OC(c1ccc(OC)c(OC)c1)C(O)C2=O", "note": "(stereo not given)", "inhibition": "inactive"},
      {"smiles": "Cc1cccc(NC(=O)c2cc(NC(=O)c3ccco3)ccc2N2CCCCC2)c1", "inhibition": "inactive"},
      {"smiles": "O=C(Cn1nc(-c2ccc(Cl)cc2)ccc1=O)NCCCN1CCN(Cc2ccccc2)CC1", "inhibition": "inactive"},
      {"smiles": "C#CCNc1c(C)c(C)nc2ncnn12", "inhibition": "inactive"},
      {"smiles": "CCOC(=O)c1[nH]c(C)c(C(=O)Nc2ccc(C)c(Cl)c2)c1C", "inhibition": "inactive"},
      {"smiles": "Cn1c(=O)cc(OCCCC(=O)N2CCCCC2)c2ccccc21", "inhibition": "101% (active)"},
      {"smiles": "Cn1c(SCc2cccc3ccccc23)nnc1-c1ccco1", "inhibition": "inactive"},
      {"smiles": "O=C(O)/C=C/c1ccc(O)c(O)c1", "inhibition": "inactive"},
      {"smiles": "O=S1(=O)C=C(Sc2nnc(-c3ccccc3)o2)c2ccccc21", "inhibition": "inactive"},
      {"smiles": "Cc1ccc(-n2c(=O)[nH]c3c(C(N)=O)nc(CC(C)C)nc32)cc1", "inhibition": "inactive"},
      {"smiles": "CC(=O)Oc1ccc(CCC(C)OC(C)=O)cc1", "note": "(stereo not given)", "inhibition": "inactive"},
      {"smiles": "Cc1nnc(SCC(=O)NCc2ccccc2)s1", "inhibition": "inactive"},
      {"smiles": "CSc1ccccc1NC(=O)CN(c1ccccc1)S(=O)(=O)N(C)C", "inhibition": "inactive"},
      {"smiles": "CCOC(=O)c1ccccc1NC(=O)c1ccc2c(=O)n3c(nc2c1)CCCCC3", "inhibition": "inactive"},
      {"smiles": "CCOC(=O)c1nn(-c2sc(C(=O)OC)c(C)c2C(=O)OC)cc1O", "inhibition": "inactive"},
      {"smiles": "Cn1c(-c2ccccc2)cc(=O)c2ccccc21", "inhibition": "inactive"},
      {"smiles": "COc1ccccc1NC(=O)N1CCN(c2cccc(C(F)(F)F)c2)CC1", "inhibition": "inactive"},
      {"smiles": "CN1C(=O)C(CC(=O)N2CCN(C(c3ccccc3)c3ccccc3)CC2)N(C)C1=O", "note": "(stereo not given)", "inhibition": "inactive"},
      {"smiles": "COC(=O)c1cc(=O)n(Cc2ccc3c(c2)OCO3)c(=Nc2ccccc2)s1", "inhibition": "96% (active)"},
      {"smiles": "CCOC(=O)C1CCN(c2c(NC3CCCc4ccccc43)c(=O)c2=O)CC1", "note": "(stereo not given)", "inhibition": "inactive"},
      {"smiles": "COc1ccccc1CC(=O)NCc1ccc2c(c1)OCO2", "inhibition": "inactive"},
      {"smiles": "Nc1nc(N2CCCCC2)nc(N(c2ccccc2)c2ccccc2)n1", "inhibition": "inactive"},
      {"smiles": "O=C(c1ccco1)N1CCN(c2c(-c3ccccc3)c3cc(Cl)ccc3[nH]c2=O)CC1", "inhibition": "86.3% (active)"},
      {"smiles": "COc1ccc(Cc2nc(-c3ccc(NC(=O)c4cccnc4)cc3)no2)cc1", "inhibition": "inactive"},
      {"smiles": "COC(=O)C1=C(C)N(c2ccc(C(=O)OC)cc2)C(=O)C1", "inhibition": "inactive"},
      {"smiles": "O=C1CC(N2CCOCC2)C(=O)N1c1ccccc1Cl", "note": "(stereo not given)", "inhibition": "inactive"},
      {"smiles": "O=C(CCSc1nccn1Cc1ccccc1)N1CCOCC1", "inhibition": "inactive"},
      {"smiles": "Cc1ccc(O)c(-c2cc(C(=O)Nc3ccc(S(=O)(=O)N4CC(C)OC(C)C4)cc3)[nH]n2)c1", "note": "(stereo not given)", "inhibition": "inactive"},
      {"smiles": "OC1(c2cccc(C(F)(F)F)c2)CCNCC1", "inhibition": "inactive"},
      {"smiles": "O=C(c1ccco1)N1CCN(c2cccc(Cl)c2)CC1", "inhibition": "inactive"},
      {"smiles": "COc1cccc(Cn2c(Oc3ccccc3)nc3c2c(=O)n(C)c(=O)n3C)c1", "inhibition": "inactive"},
      {"smiles": "Cc1cnc(C(=O)Nc2ccc(N3CCOCC3)cc2)cn1", "inhibition": "inactive"},
      {"smiles": "CCOc1ccccc1NC(=O)CCSc1nc2n[nH]c(C)c2c(=N)n1-c1ccccc1Cl", "inhibition": "inactive"},
      {"smiles": "CCCCc1c(O)nc(N2CCN(Cc3ccccc3)CC2)[nH]c1=O", "inhibition": "inactive"},
      {"smiles": "COC(=O)c1[nH]c2cc(OC)ccc2c1NC(=O)CCN1CCCCC1", "inhibition": "inactive"},
      {"smiles": "CCCCC(=O)NCCNc1nc2c(c(=O)n(C)c(=O)n2C)n1Cc1ccccc1", "inhibition": "inactive"},
      {"smiles": "CCN1CCN(Cc2ccc(NC(=O)Nc3ccc(SC)cc3)cc2)CC1", "inhibition": "inactive"},
      {"smiles": "C=CS(=O)(=O)c1ccc(Oc2ccc(S(=O)(=O)C=C)cc2)cc1", "inhibition": "100% (active)"},
      {"smiles": "Cc1nn(-c2ccc(F)cc2)c2c1cc(C#N)c1nc3ccccc3n12", "inhibition": "inactive"}
    ]}
  ]
}
